Experimental data published in the supplement of paper PMC10849652.
The full data set covers some 7,900 targets. This sample favours those with a hit. About 0.6% of all pairs of compound and target were hits. Values without a mark were called inactive.

Tests used:
Assay in all cases: log2 fold change, soluble protein after heating vs DMSO (PISA); higher = thermal stabilisation; K562 cells, 10 uM, 30 min; active = over 0.2 and 3.5 SD of the protein, either way, in both replicates (recomputed)
[1] = compound: CS(=O)(=O)c1ccc(-c2cnc(N)c(C(=O)Nc3ccccc3)n2)cc1
How it was run: (§1)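 Quantification of soluble protein used TMTpro 16plex LC-MS/MS, with channel sums equalised. Samples were the supernatant after 21,000xg for 90 min of pooled aliquots from K562 cells (2×10^6 cells/mL) treated with 10 μM compound for 30 min, heated for 3 min over 48°C-58°C, and extracted in PBS with 0.5% NP-40 at 4°C. Values, from duplicates, describe thermal stability against control samples on a log2 fold-change scale.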

crizotinib = compound: C[C@@H](Oc1cc(-c2cnn(C3CCNCC3)c2)cnc1N)c1c(Cl)ccc(F)c1Cl [crizotinib]
How it was run: as §1

[2] = compound: C[C@@H]1COCCN1C2=NC(=NC(=C2)C3(CC3)S(=O)(=O)C)C4=C5C=CNC5=CC=C4
How it was run: as §1

[3] = compound: C[C@H](C1=CC=C(C=C1)C(=O)NC2=C3C=CNC3=NC=C2)N
How it was run: as §1

duvelisib = compound: C[C@H](Nc1ncnc2nc[nH]c12)c1cc2cccc(Cl)c2c(=O)n1-c1ccccc1 [duvelisib]
How it was run: as §1

gandotinib = compound: Cc1cc(Nc2cc(CN3CCOCC3)c3nc(C)c(Cc4ccc(Cl)cc4F)n3n2)n[nH]1 [gandotinib]
How it was run: as §1

tozasertib = compound: Cc1cc(Nc2cc(N3CCN(C)CC3)nc(Sc3ccc(NC(=O)C4CC4)cc3)n2)n[nH]1 [tozasertib]
How it was run: as §1

[4] = compound: Cc1cc(SCc2sc(-c3ccc(C(F)(F)F)cc3)nc2C)ccc1OCC(=O)O
How it was run: as §1

doramapimod = compound: Cc1ccc(-n2nc(C(C)(C)C)cc2NC(=O)Nc2ccc(OCCN3CCOCC3)c3ccccc23)cc1 [doramapimod]
How it was run: as §1

ispinesib = compound: Cc1ccc(C(=O)N(CCCN)[C@@H](c2nc3cc(Cl)ccc3c(=O)n2Cc2ccccc2)C(C)C)cc1 [ispinesib]
How it was run: as §1

bafetinib = compound: Cc1ccc(NC(=O)c2ccc(CN3CC[C@H](N(C)C)C3)c(C(F)(F)F)c2)cc1Nc1nccc(-c2cncnc2)n1 [bafetinib]
How it was run: as §1

[5] = compound: Cc1cccc(CC(=O)N2CCc3c2ccc(-c2cn(C)c4ncnc(N)c24)c3F)n1
How it was run: as §1

nilotinib = compound: Cc1cn(-c2cc(NC(=O)c3ccc(C)c(Nc4nccc(-c5cccnc5)n4)c3)cc(C(F)(F)F)c2)cn1 [nilotinib]
How it was run: as §1

[6] = compound: Cc1nc(Nc2n[nH]c3c2CN(C(=O)N[C@H](CN(C)C)c2ccccc2)C3(C)C)c2sccc2n1
How it was run: as §1

dasatinib = compound: Cc1nc(Nc2ncc(C(=O)Nc3c(C)cccc3Cl)s2)cc(N2CCN(CCO)CC2)n1 [dasatinib]
How it was run: as §1

[7] = compound: Cc1ncc(-c2ccnc(Nc3ccc(S(C)(=O)=O)cc3)n2)n1C(C)C
How it was run: as §1

[8] = compound: Cn1cc(-c2ccc3c(c2)CCN3C(=O)Cc2cccc(C(F)(F)F)c2)c2c(N)ncnc21
How it was run: as §1

[9] = compound: Cn1cc(-c2ccc3nnc(C(F)(F)c4ccc5ncccc5c4)n3n2)cn1
How it was run: as §1

tipifarnib = compound: Cn1cncc1[C@@](N)(c1ccc(Cl)cc1)c1ccc2c(c1)c(-c1cccc(Cl)c1)cc(=O)n2C [tipifarnib]
How it was run: as §1

mubritinib = compound: FC(F)(F)c1ccc(/C=C/c2nc(COc3ccc(CCCCn4ccnn4)cc3)co2)cc1 [mubritinib]
How it was run: as §1

Sequence of UniProt P01130 (P01130 whole entry, looked up): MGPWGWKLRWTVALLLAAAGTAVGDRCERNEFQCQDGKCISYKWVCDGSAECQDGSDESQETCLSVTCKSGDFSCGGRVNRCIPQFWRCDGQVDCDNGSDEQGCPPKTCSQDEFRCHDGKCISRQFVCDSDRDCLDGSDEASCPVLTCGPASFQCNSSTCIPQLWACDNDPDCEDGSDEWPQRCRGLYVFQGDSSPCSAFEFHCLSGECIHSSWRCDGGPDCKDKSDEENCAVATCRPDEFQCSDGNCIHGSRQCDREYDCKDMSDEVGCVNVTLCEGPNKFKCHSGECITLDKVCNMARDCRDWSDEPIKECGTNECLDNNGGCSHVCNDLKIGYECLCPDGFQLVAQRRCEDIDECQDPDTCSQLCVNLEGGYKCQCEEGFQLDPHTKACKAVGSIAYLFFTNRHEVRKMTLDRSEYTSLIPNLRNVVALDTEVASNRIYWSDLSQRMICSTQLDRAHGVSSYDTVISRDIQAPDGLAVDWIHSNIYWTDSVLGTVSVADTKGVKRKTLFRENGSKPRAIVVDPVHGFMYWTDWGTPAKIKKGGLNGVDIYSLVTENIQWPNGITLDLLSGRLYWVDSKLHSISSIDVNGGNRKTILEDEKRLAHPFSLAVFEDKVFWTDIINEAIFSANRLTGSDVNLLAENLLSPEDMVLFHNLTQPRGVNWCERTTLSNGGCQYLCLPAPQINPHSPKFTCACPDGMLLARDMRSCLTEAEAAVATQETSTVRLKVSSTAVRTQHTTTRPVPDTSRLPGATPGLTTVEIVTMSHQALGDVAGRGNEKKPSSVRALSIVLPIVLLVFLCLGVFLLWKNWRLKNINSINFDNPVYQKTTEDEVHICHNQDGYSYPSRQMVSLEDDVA
Sequence of UniProt Q03252 (Q03252 whole entry, looked up): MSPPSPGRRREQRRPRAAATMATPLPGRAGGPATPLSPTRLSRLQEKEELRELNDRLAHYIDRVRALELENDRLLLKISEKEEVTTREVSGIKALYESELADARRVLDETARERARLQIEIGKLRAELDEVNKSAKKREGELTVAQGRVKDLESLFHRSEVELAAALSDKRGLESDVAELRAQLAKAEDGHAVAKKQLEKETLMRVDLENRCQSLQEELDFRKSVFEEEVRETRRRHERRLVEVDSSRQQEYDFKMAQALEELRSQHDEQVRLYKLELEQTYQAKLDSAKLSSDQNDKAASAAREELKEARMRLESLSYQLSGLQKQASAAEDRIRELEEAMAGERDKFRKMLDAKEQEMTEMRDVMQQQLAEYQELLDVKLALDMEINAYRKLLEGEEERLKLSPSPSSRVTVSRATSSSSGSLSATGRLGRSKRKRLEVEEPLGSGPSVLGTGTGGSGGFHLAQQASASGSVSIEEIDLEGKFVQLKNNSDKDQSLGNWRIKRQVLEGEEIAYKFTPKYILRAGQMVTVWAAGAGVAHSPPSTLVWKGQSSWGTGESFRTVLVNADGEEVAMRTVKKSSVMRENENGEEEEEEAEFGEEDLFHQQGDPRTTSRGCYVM
Sequence of UniProt P50851 (P50851 whole entry, looked up): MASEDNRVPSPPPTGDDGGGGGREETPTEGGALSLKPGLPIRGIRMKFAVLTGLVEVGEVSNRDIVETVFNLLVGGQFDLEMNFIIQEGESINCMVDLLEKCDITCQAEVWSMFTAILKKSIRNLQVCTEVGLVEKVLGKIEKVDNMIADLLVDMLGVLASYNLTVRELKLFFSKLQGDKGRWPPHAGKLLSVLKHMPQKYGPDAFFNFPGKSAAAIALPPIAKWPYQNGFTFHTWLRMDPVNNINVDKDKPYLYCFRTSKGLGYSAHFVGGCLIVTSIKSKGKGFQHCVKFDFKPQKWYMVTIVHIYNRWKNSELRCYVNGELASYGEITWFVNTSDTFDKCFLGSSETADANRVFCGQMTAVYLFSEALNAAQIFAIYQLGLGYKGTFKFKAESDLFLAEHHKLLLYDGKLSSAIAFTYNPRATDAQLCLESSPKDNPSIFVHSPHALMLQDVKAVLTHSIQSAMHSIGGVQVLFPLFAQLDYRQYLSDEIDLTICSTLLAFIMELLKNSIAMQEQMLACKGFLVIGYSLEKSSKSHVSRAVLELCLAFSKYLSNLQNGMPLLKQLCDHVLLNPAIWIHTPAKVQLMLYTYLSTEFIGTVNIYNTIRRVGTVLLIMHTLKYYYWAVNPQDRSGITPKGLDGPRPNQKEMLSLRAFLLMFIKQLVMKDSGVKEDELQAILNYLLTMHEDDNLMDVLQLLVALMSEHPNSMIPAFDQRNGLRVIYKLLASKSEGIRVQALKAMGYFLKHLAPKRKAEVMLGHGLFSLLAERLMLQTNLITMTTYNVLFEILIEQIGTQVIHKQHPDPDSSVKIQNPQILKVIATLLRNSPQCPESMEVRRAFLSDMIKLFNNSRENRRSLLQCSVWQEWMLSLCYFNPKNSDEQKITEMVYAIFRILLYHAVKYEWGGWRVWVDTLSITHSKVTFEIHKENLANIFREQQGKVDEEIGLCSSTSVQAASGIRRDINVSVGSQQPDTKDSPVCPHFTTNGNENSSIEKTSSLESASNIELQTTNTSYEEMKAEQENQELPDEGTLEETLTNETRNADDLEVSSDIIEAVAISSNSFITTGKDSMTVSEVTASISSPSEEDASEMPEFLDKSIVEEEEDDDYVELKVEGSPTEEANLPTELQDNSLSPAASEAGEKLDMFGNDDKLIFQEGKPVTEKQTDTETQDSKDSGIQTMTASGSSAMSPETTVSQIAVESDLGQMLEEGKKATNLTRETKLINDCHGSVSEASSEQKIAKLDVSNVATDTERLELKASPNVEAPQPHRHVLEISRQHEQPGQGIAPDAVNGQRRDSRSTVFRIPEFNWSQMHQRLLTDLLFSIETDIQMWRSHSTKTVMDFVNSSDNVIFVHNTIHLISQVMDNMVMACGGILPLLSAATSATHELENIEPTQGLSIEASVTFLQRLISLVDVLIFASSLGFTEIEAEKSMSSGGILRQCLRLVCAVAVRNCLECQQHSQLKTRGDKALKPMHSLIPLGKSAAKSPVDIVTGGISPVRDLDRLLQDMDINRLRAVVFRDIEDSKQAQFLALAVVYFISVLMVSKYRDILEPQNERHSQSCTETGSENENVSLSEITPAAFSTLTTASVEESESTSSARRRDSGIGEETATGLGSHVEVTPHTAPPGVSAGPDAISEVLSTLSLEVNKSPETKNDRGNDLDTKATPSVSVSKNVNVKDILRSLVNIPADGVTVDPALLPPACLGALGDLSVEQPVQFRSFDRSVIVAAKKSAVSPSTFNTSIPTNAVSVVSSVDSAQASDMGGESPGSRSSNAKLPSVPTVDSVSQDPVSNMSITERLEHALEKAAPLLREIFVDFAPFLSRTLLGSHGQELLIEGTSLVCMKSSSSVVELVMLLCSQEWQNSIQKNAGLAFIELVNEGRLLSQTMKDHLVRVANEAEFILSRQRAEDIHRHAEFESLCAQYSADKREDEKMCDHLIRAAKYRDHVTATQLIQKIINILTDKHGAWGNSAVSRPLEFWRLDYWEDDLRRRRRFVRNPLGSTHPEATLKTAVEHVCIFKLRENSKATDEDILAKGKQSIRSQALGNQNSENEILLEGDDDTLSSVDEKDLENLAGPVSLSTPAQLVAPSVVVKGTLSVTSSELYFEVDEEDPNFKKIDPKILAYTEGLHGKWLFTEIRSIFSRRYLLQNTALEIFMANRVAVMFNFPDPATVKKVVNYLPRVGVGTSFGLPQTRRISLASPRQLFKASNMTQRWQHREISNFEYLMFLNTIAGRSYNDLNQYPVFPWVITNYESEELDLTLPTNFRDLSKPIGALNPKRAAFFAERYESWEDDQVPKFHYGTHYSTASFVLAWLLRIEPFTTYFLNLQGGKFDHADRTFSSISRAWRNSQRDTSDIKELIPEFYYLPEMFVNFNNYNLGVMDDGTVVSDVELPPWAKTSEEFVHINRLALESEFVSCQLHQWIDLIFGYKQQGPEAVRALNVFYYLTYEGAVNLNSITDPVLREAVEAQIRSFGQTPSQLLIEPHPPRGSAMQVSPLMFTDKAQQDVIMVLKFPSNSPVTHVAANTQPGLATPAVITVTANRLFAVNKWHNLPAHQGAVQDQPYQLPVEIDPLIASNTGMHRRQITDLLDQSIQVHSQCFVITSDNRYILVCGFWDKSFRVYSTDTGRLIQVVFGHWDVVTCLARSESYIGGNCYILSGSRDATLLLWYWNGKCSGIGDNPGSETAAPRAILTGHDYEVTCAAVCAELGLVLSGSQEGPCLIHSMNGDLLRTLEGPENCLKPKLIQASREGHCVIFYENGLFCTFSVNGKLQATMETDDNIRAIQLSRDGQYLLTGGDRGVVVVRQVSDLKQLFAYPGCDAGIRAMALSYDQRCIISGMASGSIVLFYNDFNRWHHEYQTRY
Sequence of UniProt Q9H0C8 (Q9H0C8 whole entry, looked up): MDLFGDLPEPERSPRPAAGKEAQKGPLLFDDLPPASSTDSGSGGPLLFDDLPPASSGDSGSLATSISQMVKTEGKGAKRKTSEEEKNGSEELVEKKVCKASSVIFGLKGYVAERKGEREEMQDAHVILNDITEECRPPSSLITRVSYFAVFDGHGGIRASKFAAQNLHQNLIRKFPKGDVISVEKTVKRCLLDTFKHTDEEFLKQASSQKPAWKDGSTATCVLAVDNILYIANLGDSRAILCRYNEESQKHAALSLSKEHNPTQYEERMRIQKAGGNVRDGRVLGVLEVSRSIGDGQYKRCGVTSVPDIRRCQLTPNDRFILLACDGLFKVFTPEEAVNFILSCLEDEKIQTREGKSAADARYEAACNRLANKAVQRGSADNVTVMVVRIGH
Sequence of UniProt Q96A72 (Q96A72 whole entry, looked up): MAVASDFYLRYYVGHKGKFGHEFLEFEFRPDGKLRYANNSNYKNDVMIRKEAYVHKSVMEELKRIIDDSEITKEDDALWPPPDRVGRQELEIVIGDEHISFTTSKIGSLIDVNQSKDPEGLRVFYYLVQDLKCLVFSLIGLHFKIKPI

Row | Target | log2 fold change [1] | log2 fold change (crizotinib) | log2 fold change [2] | log2 fold change [3] | log2 fold change (duvelisib) | log2 fold change (gandotinib) | log2 fold change (tozasertib) | log2 fold change [4] | log2 fold change (doramapimod) | log2 fold change (ispinesib) | log2 fold change (bafetinib) | log2 fold change [5] | log2 fold change (nilotinib) | log2 fold change [6] | log2 fold change (dasatinib) | log2 fold change [7] | log2 fold change [8] | log2 fold change [9] | log2 fold change (tipifarnib) | log2 fold change (mubritinib)
1 | MAP3K20 (UniProt Q9NYL2) | -0.003 | -0.01 | -0.065 | 0.059 | -0.022 | -0.025 | 0.002 | 0.053 | -0.072 | -0.141 | -0.246 (active) | 0.039 | -0.216 | 0.057 | -0.712 (active) | -0.079 | -0.065 | -0.019 | -0.013 | -0.041
2 | MED16 (UniProt Q9Y2X0) | -0.04 | -0.072 | -0.071 | 0.06 | -0.053 | -0.098 | -0.096 | 0.063 | 0.08 | -0.097 | 0.018 | -0.009 | -0.014 | -0.092 | 0.141 | -0.287 | -0.144 | 0.009 | -0.029 | 0.024
3 | LTN1 isoform 3 (UniProt O94822) | -0.049 | -0.136 | -0.077 | 0.128 | -0.05 | -0.234 | 0.012 | 0.11 | 0.021 | -0.229 | -0.036 | 0.039 | -0.079 | -0.031 | -0.122 | -0.052 | -0.09 | -0.042 | -0.151 | -0.009
4 | LDLR (UniProt P01130) | -0.005 | -0.363 (active) | -0.05 | -0.045 | -0.05 | -0.038 | -0.088 | -0.094 | -0.017 | -0.052 | 0.005 | -0.029 | 0.041 | -0.027 | 0.056 | -0.064 | 0.013 | 0.029 | 0.097 | -0.082
5 | MAGOHB (UniProt Q96A72) | 0.005 | 0.324 (active) | 0.013 | -0.131 | 0.039 | 0.084 | 0.141 | 0.05 | -0.016 | 0.076 | -0.015 | -0.007 | -0.019 | -0.042 | 0.007 | 0.138 | -0.017 | 0.024 | 0 | 0.04
6 | MAP1LC3B2 (UniProt A6NCE7) | 0.035 | -0.047 | 0.054 | -0.144 | 0.061 | -0.012 | 0.114 | 0.011 | 0.003 | 0.02 | -0.044 | -0.029 | -0.006 | -0.023 | -0.024 | 0.072 | 0.019 | -0.011 | 0.007 | 0.018
7 | MIEF1 (UniProt L0R8F8) | -0.023 | 0.068 | -0.067 | -0.065 | 0.151 | -0.062 | 0.023 | -0.025 | -0.04 | -0.03 | -0.077 | -0.001 | -0.1 | 0.067 | 0.001 | -0.093 | 0.022 | -0.053 | -0.03 | -0.039
8 | LEO1 (UniProt Q8WVC0) | 0.092 | 0.026 | -0.202 | -0.126 | 0.008 | -0.031 | 0.114 | -0.008 | 0.071 | 0.052 | -0.003 | 0.008 | -0.125 | -0.045 | 0.049 | -0.094 | -0.026 | 0.023 | -0.009 | 0.035
9 | JAK3 (UniProt P52333) | 0.001 | 0.048 | 0.142 | -0.062 | 0.133 | -0.132 | 0.032 | 0.135 | -0.071 | 0.087 | -0.013 | -0.056 | -0.01 | 0.082 | -0.028 | -0.02 | -0.019 | 0.044 | 0.052 | -0.061
10 | ILK (UniProt Q13418) | 0.054 | 0.038 | -0.001 | 0.046 | 0.081 | -0.039 | -0.105 | -0.046 | -0.023 | -0.153 | -0.038 | -0.012 | 0.122 | -0.024 | -0.07 | -0.002 | 0.027 | 0.005 | -0.023 | 0.048
11 | LRPPRC (UniProt P42704) | 0.025 | -0.822 | 0.154 | 0.065 | 0.059 | -0.175 | 0.213 | 0.481 | -0.172 | -0.416 | -0.053 | 0.117 | -0.14 | -0.721 | -0.732 | 0.016 | 0.236 | 0.24 | -0.656 | -0.161
12 | LRBA (UniProt P50851) | 0.018 | -0.054 | 0.037 | -0.005 | 0.012 | -0.094 | -0.006 | 0.011 | 0.012 | -0.078 | -0.047 | 0.053 | -0.067 | -0.022 | -0.061 | 0.014 | 0.047 | 0.002 | -0.06 | 0.024
13 | KIAA1324L (UniProt A8MWY0) | 0.081 | -0.125 | 0.06 | 0.062 | -0.027 | 0.076 | -0.036 | -0.057 | 0.051 | -0.124 | -0.099 | 0.022 | 0.042 | -0.031 | 0.025 | -0.003 | 0.022 | 0.029 | 0.047 | 0.091
14 | ILKAP (UniProt Q9H0C8) | 0.008 | 0.064 | 0.174 | -0.054 | 0.041 | -0.061 | 0 | 0.085 | -0.055 | 0.05 | 0.028 | 0.079 | 0.052 | -0.117 | -0.208 | 0.02 | 0.036 | 0.045 | -0.093 | 0.137
15 | LMNB2 (UniProt Q03252) | 0.007 | 0.039 | 0.179 | 0.079 | 0.072 | -0.003 | 0.03 | 0.033 | 0.019 | 0.016 | -0.067 | -0.078 | 0.022 | -0.077 | 0.101 | -0.158 | 0.015 | -0.007 | 0.166 | -0.043
16 | MDC1 (UniProt Q14676) | -0.053 | -0.109 | 0.041 | 0.107 | -0.057 | 0.423 | -0.154 | -0.031 | 0.178 | -0.217 | -0.1 | -0.269 | 0.037 | 0.02 | 0.398 | -0.191 | -0.031 | -0.043 | 0.058 | -0.038
